Data: PubChem BioAssay AID1345085 (National Center for Advancing Translational Sciences (NCATS), 2018)
Inconclusive results are not listed. Values without a mark were called inactive. The source made the active and inactive calls. Calls follow the shape of the dose curve; as a rule, active = well fitted cell-killing curve with a large enough effect; inconclusive = small, poorly fitted or top-dose-only effect, or effect the other way; inactive = no such curve, though single readings can be large or run the other way.

Test system: Hek293T
Assay: Confirmatory qHTS for gynecologic anti-cancer compounds from libraries of approved drugs and bioactive compounds; also: nearly all actives have a fitted effect of over 55% in size
Settings: gynecologic cancer cell panel viability, ATPlite luminescence, 48 h; series mostly up to 57.6 µM; activity change, negative = viability loss: at the top concentration
Outline: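 ATP-based luminescent viability (ATPlite) after 48 h drug treatment at 37 °C, 5% CO2, across 57.5 uM–0.977 nM in 1:3 steps. Cells seeded at 1,000 per well 16 h beforehand; IC50 values computed, HEK 293T as selectivity control.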
% is scaled to controls: 0 for no effect and ±100 for the full control effect; potency is read from the fitted curve at half-maximal effect.

| Compound | Potency | activity change, negative = viability loss |
| --- | --- | --- |
| CC(C)Oc1ccc2c(=O)c(-c3ccccc3)coc2c1 | 4.85 µM (active) | – |
| COc1cc2c(c(OC)c1OC)-c1ccc(OC)c(=O)cc1[C@@H](NC(C)=O)CC2 | – | -14.6% [at 486 µM] |
| Cc1c(C)n(Cc2ccc(-c3ccccc3C(=O)O)cc2)c2ccc(C(=O)N[C@@H](C)c3ccc([N+](=O)[O-])cc3)cc12 | – | -31.7% |
| NC(=O)Nc1cc(-c2cccc(F)c2)sc1C(=O)NC1CCCNC1 (configuration not stated) | 0.273 µM (active) | – |
| CCN1CCN(Cc2ccc(Nc3ncc(F)c(-c4cc(F)c5nc(C)n(C(C)C)c5c4)n3)nc2)CC1 | – | -21.2% |
| CCOc1cc2ncc(C#N)c(Nc3ccc(F)c(Cl)c3)c2cc1NC(=O)/C=C/CN(C)C | 15.3 µM (active) | – |
| C[C@@]1(C(=O)Nc2ccc(F)nc2)CCCN1c1nc(Nc2cc(C3CC3)[nH]n2)c2cccn2n1 | – | 10.3% |
| CC(=O)O[C@H]1C(=O)[C@@]2(C)[C@H]([C@H](OC(=O)c3ccccc3)[C@]3(O)C[C@H](OC(=O)[C@H](O)[C@@H](NC(=O)c4ccccc4)c4ccccc4)C(C)=C1C3(C)C)[C@]1(OC(C)=O)CO[C@@H]1C[C@@H]2O | – | 4.91% [at 10.7 µM] |
| CC(Oc1cc(-n2cnc3ccc(CN4CCN(C)CC4)cc32)sc1C(N)=O)c1ccccc1C(F)(F)F (configuration not stated) | 24.3 µM (active) | – |
| COc1cc2c(Nc3ccc(NC(=O)c4ccccc4)cc3)ncnc2cc1OCCCN1CCOCC1 | 24.3 µM (active) | – |
| CC[C@@]1(O)C(=O)OCc2c1cc1n(c2=O)Cc2cc3c(CN(C)C)c(O)ccc3nc2-1 | 3.43 µM (active) | – |
| COc1ccc2c(c1OC)C(=O)O[C@@H]2[C@H]1c2c(cc3c(c2OC)OCO3)CCN1C | – | 4.29% |
